In the library only some 2.2% were active in any assay of this set; here they are far more common.
ERG Ets-DNA blk: inhibitors of human ERG Ets domain-DNA interaction | P11308 | actives 0.028% (n = 370,000) | fluorescence polarization, His-ERG Ets domain / labelled DNA | Potency, µM (doses to about 76.9 µM), inactives show top-dose FP activity, negative = inhibition, actives largely listed as inhibitors; active means well fitted inhibition curve with a large enough effect in the polarisation, with a control signal flat; inconclusive means small, poorly fitted or top-dose-only effect, or effect the other way, or a change in a side signal; inactive means no such curve, though single readings can be large or run the other way; the % refers to the polarisation;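 further: polarization taken with two DNA probes labelled with fluorescein and Texas red; % of control where 0% means no effect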
Target sequence (P11308 whole entry, looked up, the tested form may be a part): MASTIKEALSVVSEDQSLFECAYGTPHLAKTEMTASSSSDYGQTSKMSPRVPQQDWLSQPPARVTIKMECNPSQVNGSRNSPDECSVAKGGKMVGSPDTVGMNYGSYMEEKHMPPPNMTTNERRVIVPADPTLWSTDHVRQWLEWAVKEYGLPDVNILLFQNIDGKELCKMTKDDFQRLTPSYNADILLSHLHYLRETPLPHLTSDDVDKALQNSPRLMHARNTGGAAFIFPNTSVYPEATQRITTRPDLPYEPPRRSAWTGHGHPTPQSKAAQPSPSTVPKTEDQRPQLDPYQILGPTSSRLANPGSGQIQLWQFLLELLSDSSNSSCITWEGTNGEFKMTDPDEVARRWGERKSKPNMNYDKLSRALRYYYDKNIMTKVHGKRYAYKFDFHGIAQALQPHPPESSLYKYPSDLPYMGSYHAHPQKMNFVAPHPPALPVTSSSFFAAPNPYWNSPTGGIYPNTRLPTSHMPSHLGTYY
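His-tagged ERG Ets domain (1 uM in the protein solution; 300mM KCl, 50mM Tris-HCl, 1mM EDTA, 1mM DTT, pH 7.5) received compound, then a probe mix of 5 nM fluorescein-DNA and 100nM Texas-615-DNA. Fluorescence polarization was read for both dyes.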
aSyn yeast inh: inhibitors of alpha-synuclein toxicity in yeast. Potency, µM (doses to about 46.1 µM), inactives show at the highest dose growth rescue (activation), hits mostly activators. actives 0.14% (n = 370,000). Yeast expressing alpha-synuclein, growth rescue, BacTiter-Glo, 24 h. AID 652106; further: % of control where 0% means no effect; nearly all actives have a fitted effect of over 65% in size
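Rescue of yeast growth: cells expressing toxic alpha-synuclein, induced in galactose at OD600 0.02, incubated with compound 24 h at 30 C. ATP luminescence quantified growth; inhibitors of toxicity appear as activators.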
Abeta yeast res: compounds reversing amyloid beta toxicity in yeast | Potency, µM (top dose mostly 46.1 µM), hits mostly activators | yeast expressing A-beta42, growth rescue, OD600, 48 h; response scale: 0% DMSO, 100% iron-clioquinol control | AID 1347071 | actives 0.063% (n = 410,000); further: nearly all actives have a fitted effect of over 55% in size
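Yeast A-beta toxicity model in growth medium with pinned compounds, 48 h at 30 C; growth read as absorbance at 600 nm. Normalized to FeCl3/clioquinol equimolar mix (positive) and DMSO (negative).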
Mito fusion yeast: inhibitors of mitochondrial division or activators of mitochondrial fusion. S. cerevisiae fusion-defective mutant growth rescue, CellTiterGlo 48 h. Potency, µM (top dose mostly 46.1 µM), inactives show top-dose growth rescue (activation), hits mostly activators. actives 0.23% (n = 320,000); further: % of control where 0% means no effect; nearly all actives have a fitted effect of over 45% in size
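Temperature-sensitive fusion-defective S. cerevisiae (e.g. fzo1-1, mgm1-5) were grown with compound in YPEG medium (3% ethanol, 3% glycerol) for 48 hours at 37C. Growth rescue was measured as viability by CellTiterGlo luminescence after 10 minutes at ambient.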
FUS yeast rescue: suppressors of FUS proteinopathy in yeast | actives 0.24% (n = 390,000) | AID 1347120 | Potency, µM (top dose mostly 76.6 µM), most hits filed as activators | S. cerevisiae FUS-expressing, growth rescue, OD600, 24 h;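 further: plate controls were DMSO vehicle for no effect and reference control for full effect; nearly all actives have a fitted effect of over 55% in size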
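Restored growth of FUS-toxic S. cerevisiae, read as 600 nm absorbance after 24 h at 30C in galactose medium (starting OD 0.005). Controls CP55940 and DMSO.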
TDP43 rescue: inhibitors of TDP-43 toxicity in yeast. TDP-43 expressing yeast growth rescue, BacTiter-Glo, 24 h. Potency, µM (titrated, usually from 46.1 µM), for inactives: at the highest dose growth rescue (activation), actives largely listed as activators. AID 652104. actives 1.8% (n = 410,000); further: % of control where 0% means no effect; nearly all actives have a fitted effect of over 50% in size
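Galactose-induced TDP-43 yeast, OD600=0.02, compound pinned; 24 hr, 30 deg C; BacTiter-Glo luminescence for growth. Inhibitors of TDP-43 toxicity read as activators.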
The depositor's hits bear a star; i = inactive; u = inconclusive; x = no result shown; ! = not active in a repeat; [ ] = another dose, or the depositor's remark. Unless noted, the call rests on the fitted dose curve; in most records, active means well fitted curve in the direction sought with a large enough effect; inconclusive means small, poorly fitted or top-dose-only effect, or another doubt; inactive means no such curve, though single readings can be large; an effect the other way counts as inactive or inconclusive. Potency means the concentration at half of the fitted maximal effect.

SMILES | ERG Ets-DNA blk | aSyn yeast inh | Abeta yeast res | Mito fusion yeast | FUS yeast rescue | TDP43 rescue
Cc1cccc(C)c1OCC(=O)Nc1ccc2c(c1)OCCO2 | 3.4% | 0.0% | i | 0.0% | i | 14.1µM*
Clc1ccc(OCc2nc(-c3ccccn3)n[nH]2)cc1 | -2.8% | u | u | 2.3% | i | u
O=C(NCc1ccccc1)c1cc2ccc3cccnc3c2[nH]1 | -13.3% | x | i | x | i | 0.0%
COc1ccc(S(=O)(=O)Nc2cccc(-c3ccc(N4CCCC4)nn3)c2)cc1OC | 3.6% | x | i | x | i | 27.1%
CCc1ccc(Nc2nc(N)nc(CSc3nc4ccccc4s3)n2)cc1 | 4.7% | 0.9% | u | -13.3% | i | 25.1µM*!
COc1cccc(/C=C2\SC(=S)N(CCCC(=O)N(CCO)c3ccccc3)C2=O)c1 | 17.7% | u | i | -7.0% | u | 22.4µM*
CCCCN(C)CCNC(=O)CCNC(=O)Cn1ccc2ccccc2c1=O | 4.2% | 1.7% | i | 17.8µM* | i | 4.5%
OC[C@@H]1CN(Cc2ccccc2)C[C@H](n2cnc3c(N4CCN(c5ccccc5)CC4)ncnc32)O1 | x | 26.8% | i | x | 20µM* | 16.8%
COc1ccc(Nc2nc3cc(-c4ccsc4)sc3c(=O)n2C)cc1OC | x | 15.9% | i | x | 28.2µM* | u
COc1ccccc1C(=O)Nc1ccncc1 | 6.1% | 6.3% | i | 3.1% | i | 5.7%
Cc1ccc(CNC(=O)C2CCN(S(=O)(=O)c3ccc4c(c3)CCCN4C(=O)C3CCC3)CC2)cc1 | 0.4% | x | i | x | i | 2.8%
Cc1ccccc1NC(=O)c1ccc(-c2ccc(Cl)cc2Cl)o1 | 9.9% | 1.4% | u | u | i | 20µM*
Cc1nc(/N=C\c2ccc(N(C)C)cc2)sc1C | 9.2% | 2.1% | i | -7.8% | i | 4.1%
Cc1cccnc1NC(=O)Nc1cccs1 | -3.9% | 0.4% | i | 3.9% | i | 5.01µM*
CC(C)(C)N1C(=O)c2ccccc2NC(=O)C1C(=O)Nc1ccc(N2CCOCC2)cc1 (configuration not stated) | x | -1.0% | i | x | i | 13.2%
COC(=O)Nc1cccn(Cc2c(Cl)cccc2Cl)c1=O | -2.8% | -6.7% | u | 2.7% | i | -20.4%
O=C(O)c1ccc(N/N=C/c2cccc(C(F)(F)F)c2)cc1 | 4.7% | -44.6% | i | 10.3% | i | 12.6µM*
Cc1ccc(S(=O)(=O)N2CCSC2)cc1C | x | 1.3% | i | 0.2% | 0.891µM* | -11.1%
CNC(=O)C12CCC(C)(c3nc4cc(C)c(C)cc4nc31)C2(C)C (configuration not stated) | -1.1% | 4.8% | i | -0.4% | i | -15.3%
CCc1ccc(N2CC(c3nc4ccccc4n3Cc3ccccc3C)CC2=O)cc1 (configuration not stated) | -0.6% | x | i | x | u | 28.2µM*
Cc1ccc(S(=O)(=O)N2c3ccccc3C[C@H]2CCC(=O)c2ccccc2)cc1 | x | x | x | x | i | x
CCOC(=O)c1c(NC(=O)COc2cc(C)ccc2C(C)C)sc2c1CCCC2 | -2.2% | x | i | x | i | 4.9%
O=C(Nc1ccccc1)N1N=CCC1c1ccccc1 (configuration not stated) | 2.2% | 6.0% | i | 4.4% | i | -8.9%
CC(C)(C)OC(=O)NCc1ccccc1/C=C/S(=O)(=O)NCc1ccccc1 | x | x | x | x | i | x
Cc1ccccc1OCC(=O)NNC(=O)C1CCN(c2ncnc3sc(C)c(C)c23)CC1 | 14.9% | 1.8% | i | 0.3% | i | 3.7%
SMILES | ERG Ets-DNA blk | aSyn yeast inh | Abeta yeast res | Mito fusion yeast | FUS yeast rescue | TDP43 rescue
CCCc1cnc(N2CCN(C(=O)c3ccccc3)CC2)nc1 | 4.9% | 6.5% | i | -6.6% | i | 11.2µM*
CCCc1ccc(-c2ccc(/C=C/C(=O)O)cc2)nc1 | 0.0% | 18.9% | i | u | x | 3.5%
CCSc1ncc(Cl)c(C(=O)N(Cc2ccccc2)Cc2ccco2)n1 | 1.0% | x | i | x | i | 18.1%
COC(=O)c1c(NC(=O)C2C3C=CC(CC3)C2C(=O)O)sc(C)c1C (configuration not stated) | -0.3% | 4.2% | i | 25.7% | x | 0.0%
Cc1cccc(CSc2ncccc2C(=O)O)c1 | -1.1% | 0.0% | i | -3.1% | i | u
Cc1ccc(CNC(=O)CCCc2nnc3n(CC(C)C)c(=O)c4sccc4n23)cc1 | 3.3% | x | i | x | i | 2.0%
O=C(CCSCc1cccc(Cl)c1)NCCc1ccc(Cl)cc1 | 1.2% | 1.6% | i | 23.8% | i | 11.2µM*!
CCc1ccc(NC(=O)C2=C(C)C(=O)OC23CCCCC3)cc1 | 2.5% | x | i | x | i | u
CC(C)(C)c1ccc(C(=O)C[n+]2cc(Br)cc(Br)c2)cc1 | x | -3.0% | x | x | x | x
COC(=O)c1ccc2nc(-c3ccc(OC)c(OC)c3)c(Cc3ccc(C)cc3)n2c1 | x | 6.4% | i | x | i | 22.4µM*
Cc1cc(C(F)(F)F)n2nc(-c3cnn(C)c3C(F)(F)F)c(Br)c2n1 | -2.2% | 5.1% | i | 0.2% | i | 12.6µM*
Cc1ccc(NC(=O)CSc2nc(C)cc(C)c2C(=O)Nc2cccc(C)c2)cc1 | 5.0% | x | i | x | i | 23.2%
CCCOc1ccc(C(=O)N2CCCc3ccccc32)cc1 | -1.3% | x | i | -1.0% | i | 11.2µM*
CCCc1noc(-c2ccc(NCc3ccccc3OC)c([N+](=O)[O-])c2)n1 | 0.7% | x | i | x | i | 7.5%
CN(CC(=O)NCc1ccccc1Cl)S(=O)(=O)c1ccc2c(c1)c(=O)n(C)c(=O)n2C | 0.7% | x | i | x | i | -13.4%
C[C@H]1[C@H](N(Cc2ccccc2)Cc2ccccc2)CC[C@@]23CCCN2C(=O)CCC[C@@H]13 | x | x | x | x | i | x
O=C(C1CCCN1S(=O)(=O)c1ccc([N+](=O)[O-])cc1)N1CCc2ccccc2C1 (configuration not stated) | x | x | x | x | i | x
Cc1cccc(OCCCCn2c(C3CC(=O)N(c4ccc(C)cc4C)C3)nc3ccccc32)c1 (configuration not stated) | 1.1% | x | i | x | u | 31.6µM*
COc1cc(-c2cc3nc(NC4CCCCC4)ccn3n2)cc(OC)c1OC | x | 0.7% | i | x | i | 35.5µM*
O=C(NCC(c1ccco1)N1CCc2ccccc21)c1ccccc1Br (configuration not stated) | 0.4% | 13.3% | i | 19.8% | i | 14.1µM*

Screening data from PubChem BioAssay.
